The source of these data is PubChem BioAssay.

Assay [1] has as its system TRPC4 beta (transient receptor potential cation channel C4), mouse. As to the kind of experiment: TRPC4 cation channel opening, retest – cell-based, Fluo4 calcium, HEK293 TRPC4beta/mu-opioid, duplicates, 10 µM, confirmation (AID 2426;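 active = fluorescence ratio normalized to control raised more than 50% in primary screen plus both repeat runs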). The settings on record: Fluo4 calcium fluorescence, at 10 µM; active compounds read high.
The test system of assay [2] is transient receptor potential cation channel C4 beta (TRPC4), mouse. The assay can be described thus: TRPC4 cation channel opening, second retest – cell-based, second round, Fluo4, HEK293 TRPC4beta/mu-opioid, 1 µM, confirmation (AID 2461;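 active = primary screen active and over 50% activation in each of two duplicate runs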). The settings on record: Fluo4 calcium fluorescence, at 1 µM; active compounds read high.
Assay [3] relates to TRPC4 (transient receptor potential cation channel C4 beta), mouse. The assay can be described thus: potentiation of DAMGO EC20 TRPC4 response – cell-based, second round, Fluo-4, HEK293 TRPC4beta/mu-opioid, 1 µM, confirmation (AID 2554;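 active = primary screen hit whose fluorescence ratio, in both repeats, exceeds the weak agonist control mean by 3 SD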). The conditions noted are these: DAMGO EC20, Fluo-4 calcium flux, at 1 µM; active compounds read high.
Assay [4] deals with TRPC4 beta (transient receptor potential cation channel C4), mouse. The assay can be described thus: potentiation of DAMGO EC20 TRPC4 response – cell-based, Fluo-4, HEK293 TRPC4beta/mu-opioid, confirmation (AID 2555;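 active = primary screen hit whose calcium fluorescence ratio, in both repeats, exceeds the weak agonist control mean by 3 SD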). The conditions noted are these: DAMGO EC20, Fluo-4 calcium flux, at 10 µM; active compounds read high.
Assay [5] has as its target Short transient receptor potential channel 4 (Mus musculus) (UniProt Q9QUQ5). The assay can be described thus: blockers of DAMGO-evoked TRPC4 calcium flux – cell-based, Fluo4, HEK293 TRPC4beta/mu-opioid, confirmation (AID 2636). The settings on record: at 10 µM; active compounds read high.
Assay [6] shares this target. The assay can be described thus: blockers of DAMGO-evoked TRPC4 calcium flux – cell-based, second round, Fluo4, HEK293 TRPC4beta/mu-opioid, 1 µM, confirmation (AID 2637;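 active = calcium signal ratio cut to more than 3 SD under the fully stimulated control mean yet still positive, in both repeats and the primary screen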). The conditions noted are these: at 1 µM; active compounds read high.
The target is the same in assay [7]. The assay can be described thus: calcium entry via TRPC4 opening agents – cell-based, HEK293 TRPC4/mu-opioid, Fluo-4 calcium, dose response (AID 434937;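 active = primary screen activator hit with a dose response curve and TRPC4 channel activation at any tested dose; inactive = no activation, no dose response, or not a primary hit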).
Assay [8] has the same target. As to the kind of experiment: potentiation of DAMGO-evoked TRPC4 calcium signal – cell-based, HEK293 TRPC4/mu-opioid, Fluo-4 calcium, EC20 DAMGO, dose response (AID 434941;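 active = earlier screen potentiator hit that boosts the TRPC4 ion channel at some dose, with a dose response; inactive = no potentiation, no dose response, or not a prior hit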;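 note: calcium entry triggered by an EC20 dose of DAMGO at the co-expressed mu-opioid receptor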).
Assay [9] shares this target. As to the kind of experiment: block of DAMGO-driven TRPC4 calcium entry – cell-based, HEK293 TRPC4/mu-opioid, Fluo-4 calcium, dose response (AID 434942;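 active = primary screen inhibitor hit that blocks the TRPC4 channel at some tested dose, yielding a dose curve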).
The target in assay [10] is Short transient receptor potential channel 6 (Mus musculus) (UniProt Q61143). As to the kind of experiment: TRPC6 blockade by TRPC4 inhibitor hits – cell-based, HEK293, membrane potential dye, duplicate, selectivity assay for TRPC4 inhibitor project, confirmation (AID 434948;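 active = active in primary screen and both duplicates, each dropping signal beyond three positive-control SD with fluorescence still positive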). The settings on record: HEK293 TRPC6, membrane potential dye fluorescence, at 10 µM, stimulated with maximal-effect acetylcholine; active compounds read high.

The target is the same in assay [11]. The assay can be described thus: TRPC6 opening by TRPC4 activator hits – cell-based, HEK293, membrane potential dye, duplicate, selectivity assay for TRPC4 activator project, confirmation (AID 434950;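 active = membrane potential signal rise above negative control mean plus 3 SD in both duplicates, also active in the earlier TRPC4 screen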). The settings on record: HEK293 TRPC6, membrane potential fluorescence, at 10 µM; activation: active compounds read high; outcome: activation.
The target is the same in assay [12]. As to the kind of experiment: positive modulators of mouse TRPC6 channel – HEK293 cells, membrane potential dye, duplicate, selectivity assay for TRPC4 potentiator project, confirmation (AID 434952;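 active = compound raising the membrane signal above positive-control mean plus 3 SD in both repeats, and a primary screen hit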). The settings on record: HEK293 TRPC6, membrane potential dye fluorescence, at 10 µM, maximal acetylcholine added after compound; active compounds read high.
Assay [13] has as its target Short transient receptor potential channel 4 (Mus musculus) (UniProt Q9QUQ5). The assay can be described thus: calcium flux activators in TRPC4/5HT1a cells, counter-screen for TRPC4 activator project, cell-based, second counter screen, HEK293 TRPC4/5HT1a, Fluo-4 (AID 434977;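 active = calcium signal rise above buffer-control mean plus 5 SD in both duplicates, and also a hit in the primary screen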). The settings on record: Fluo-4 calcium flux, at 10 µM; active compounds read high.
The nature of assay [14]: serotonin-gated TRPC4 signal block – cell-based, second counter screen, HEK293 TRPC4/5HT1a, Fluo-4, counter-screen for TRPC4 inhibitor project, confirmation (AID 434978;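 active = primary screen active whose calcium signal fell more than 3 SD beyond the full-serotonin control mean in both duplicate plates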;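 note: serotonin given first at submaximal then at maximal dose after compound preincubation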). The conditions noted are these: Fluo-4 calcium flux, at 10 µM, serotonin added to trigger calcium flux; active compounds read high.
In assay [15] the test system is TRPC4 (mouse), co-expressed with 5HT1a in HEK293. The assay can be described thus: enhancement of serotonin-evoked TRPC4 response – cell-based, second counter screen, HEK293 TRPC4/5HT1a, Fluo-4, counter-screen for TRPC4 potentiator project, confirmation (AID 434979;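 active = signal rise over 3 SD above mean of control wells given weak agonist, in both repeats and first screen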). The settings on record: Fluo-4 calcium flux, at 10 µM, serotonin added at its EC20 dose; active compounds read high.

Assay [16] in a line: nonspecific calcium rise without TRPC4 – cell-based, HEK293 mu-opioid receptor line, counter-screen for TRPC4 activator project, confirmation (AID 449723;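 active = hit in primary screen, with calcium signal over 5 SD above buffer well mean in both duplicates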;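 note: counter screen cells carry the mu-opioid receptor alone and lack TRPC4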). The conditions noted are these: HEK293 mu-opioid cells, Fluo-4 calcium fluorescence, at 10 µM; active compounds read high.
A short description of assay [17]: nonspecific potentiation of DAMGO calcium response – cell-based, HEK293 mu-opioid receptor line, counter-screen for TRPC4 allosteric potentiator project, confirmation (AID 449724;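 active = calcium signal rise more than 3 SD above the low-dose agonist control mean, in both duplicate plates and the primary screen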;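 note: HEK293 cells carrying mu-opioid receptor only with no TRPC4 channel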). The conditions noted are these: HEK293 mu-opioid receptor cells, Fluo-4 calcium flux, at 10 µM, compound added before EC20 DAMGO stimulus; active compounds read high.

For some assays here: Potency and affinity values are given separately. Active and inactive are the calls of the source.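 Rule for the calls, unless noted: active = calcium signal cut by more than 3 SD below the full-agonist control yet still positive, in both repeats and the earlier primary screen; inactive = the rest.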

Short transient receptor potential channel 4 (Mus musculus), sequence (Q9QUQ5 whole entry, looked up): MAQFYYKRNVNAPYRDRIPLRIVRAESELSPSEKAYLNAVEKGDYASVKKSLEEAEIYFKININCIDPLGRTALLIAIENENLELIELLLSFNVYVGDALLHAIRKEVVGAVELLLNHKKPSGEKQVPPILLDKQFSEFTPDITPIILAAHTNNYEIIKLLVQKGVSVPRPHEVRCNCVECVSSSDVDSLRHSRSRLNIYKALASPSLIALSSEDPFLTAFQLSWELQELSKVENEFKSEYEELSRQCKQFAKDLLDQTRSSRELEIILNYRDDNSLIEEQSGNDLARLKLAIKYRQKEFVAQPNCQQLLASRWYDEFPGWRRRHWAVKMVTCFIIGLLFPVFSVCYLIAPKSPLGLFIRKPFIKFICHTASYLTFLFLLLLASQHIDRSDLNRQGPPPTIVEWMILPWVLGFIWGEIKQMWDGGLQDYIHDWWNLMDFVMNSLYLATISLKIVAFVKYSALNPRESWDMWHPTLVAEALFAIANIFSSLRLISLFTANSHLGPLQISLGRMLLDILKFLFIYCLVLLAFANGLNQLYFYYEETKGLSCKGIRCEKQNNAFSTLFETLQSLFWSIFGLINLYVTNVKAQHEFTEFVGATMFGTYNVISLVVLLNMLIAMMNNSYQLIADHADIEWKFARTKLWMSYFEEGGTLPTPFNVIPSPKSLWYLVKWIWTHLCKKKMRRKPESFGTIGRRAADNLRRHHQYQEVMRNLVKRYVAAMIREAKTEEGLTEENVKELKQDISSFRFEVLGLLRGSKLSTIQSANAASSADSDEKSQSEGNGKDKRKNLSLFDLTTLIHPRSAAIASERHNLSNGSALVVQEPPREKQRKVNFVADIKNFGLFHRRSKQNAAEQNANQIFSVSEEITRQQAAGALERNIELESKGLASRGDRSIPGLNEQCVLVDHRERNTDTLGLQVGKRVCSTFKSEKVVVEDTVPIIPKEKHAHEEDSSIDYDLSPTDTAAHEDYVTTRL
Short transient receptor potential channel 6 (Mus musculus), sequence (Q61143 whole entry, looked up): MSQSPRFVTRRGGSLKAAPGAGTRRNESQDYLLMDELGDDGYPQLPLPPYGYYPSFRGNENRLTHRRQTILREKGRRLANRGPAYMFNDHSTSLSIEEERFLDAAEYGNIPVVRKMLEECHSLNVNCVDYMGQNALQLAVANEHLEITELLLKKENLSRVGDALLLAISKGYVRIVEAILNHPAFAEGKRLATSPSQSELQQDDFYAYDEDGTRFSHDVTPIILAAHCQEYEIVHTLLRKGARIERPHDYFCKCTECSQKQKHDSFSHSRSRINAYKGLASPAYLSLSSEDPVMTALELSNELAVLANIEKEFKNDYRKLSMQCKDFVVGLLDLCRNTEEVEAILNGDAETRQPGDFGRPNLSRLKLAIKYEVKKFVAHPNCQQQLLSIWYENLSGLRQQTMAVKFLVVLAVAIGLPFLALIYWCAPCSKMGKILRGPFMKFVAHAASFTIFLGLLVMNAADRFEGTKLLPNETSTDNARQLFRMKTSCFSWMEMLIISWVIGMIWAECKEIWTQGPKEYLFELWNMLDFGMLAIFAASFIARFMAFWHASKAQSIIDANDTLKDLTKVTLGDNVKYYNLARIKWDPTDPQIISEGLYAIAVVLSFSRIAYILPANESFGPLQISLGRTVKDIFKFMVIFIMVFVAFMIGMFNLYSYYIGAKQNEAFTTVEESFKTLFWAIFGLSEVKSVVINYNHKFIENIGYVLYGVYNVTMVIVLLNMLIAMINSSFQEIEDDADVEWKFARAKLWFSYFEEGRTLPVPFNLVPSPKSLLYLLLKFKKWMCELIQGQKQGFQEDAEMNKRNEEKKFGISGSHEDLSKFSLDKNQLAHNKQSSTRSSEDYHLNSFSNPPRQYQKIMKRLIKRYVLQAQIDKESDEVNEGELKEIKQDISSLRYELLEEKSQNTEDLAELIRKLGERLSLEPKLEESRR

`CC1(C#CC[N+]2(C)CCCCC2)CCC2C(O1)c1ccccc1OC2(C)C` (stereo not given): the outcome in assay [1], in assay [2], in assay [5], in assay [6], in assay [7] and in assay [8] was inactive. The outcome in assay [9], in assay [10], in assay [11], in assay [12], in [13] and in assay [14] was inactive. Moreover, the result in assay [15], in [16] and in assay [17] was inactive. The potentiation was 8% (active) in assay [3] and 21% (active) in assay [4].
With `CCOC(=O)c1cnc(-n2nc(C)cc2C)nc1NC1CCCCC1`, the result in [1], in assay [2], in assay [3], in assay [4], in [5] and in assay [6] was inactive. In addition, the outcome in [7], in [8], in assay [9], in assay [10], in assay [11] and in assay [12] was inactive. The result in assay [13], in assay [14], in assay [16] and in assay [17] was inactive. Moreover, the potentiation in assay [15] was 26.3% (active).
Take `CCOC(=O)c1ccc(NC(=S)N2CCSC2c2ccc(Cl)cc2)cc1` (stereo not given): the outcome in assay [1], in assay [2], in assay [3], in assay [5], in [6] and in assay [7] was inactive. Also, the result in assay [8], in assay [9], in assay [10], in assay [11], in assay [12] and in assay [13] was inactive. The result in assay [14], in assay [16] and in [17] was inactive. Further, the values for the potentiation in [4] and in [15] were 21% (active) and 26.4% (active), respectively.
Turning to `Clc1cc(/C=N\NC2=NCCN2)cc(Cl)n1`, the result in assay [1], in assay [2], in [3], in assay [4], in assay [5] and in assay [6] was inactive. In addition, the outcome in assay [7], in assay [8], in [9], in [10], in [11] and in assay [12] was inactive. Also, the result in [13], in [14], in [15], in assay [16] and in assay [17] was inactive.
For `NN=C1c2cc([N+](=O)[O-])ccc2-c2ccc([N+](=O)[O-])cc21`, the outcome in assay [1], in assay [2], in [3], in assay [4], in [5] and in [6] was inactive. The result in assay [7], in assay [8], in assay [9], in [10], in [11] and in assay [12] was inactive. Also, the result in assay [13], in [14], in [15], in assay [16] and in [17] was inactive.
Regarding `C/C(=N\N1CCN(C)CC1)c1ccc(Cl)c(Cl)c1`, the result in assay [1], in assay [2], in assay [3], in assay [4], in [5] and in assay [6] was inactive. Also, the outcome in assay [7], in assay [8], in assay [9], in assay [10], in assay [11] and in assay [12] was inactive. Further, the result in assay [13], in [14], in assay [16] and in [17] was inactive. The potentiation in assay [15] is 13.3% (active).
Take `Cc1cccc(C)c1NC(=O)NCCCN1CCN(c2ccccc2)CC1`: the result in assay [1], in assay [2], in assay [3], in assay [4], in [5] and in [6] was inactive. Also, the outcome in assay [7], in assay [8], in [9], in [10], in [11] and in [12] was inactive. For the same molecule, the outcome in [13], in assay [14], in assay [15], in [16] and in assay [17] was inactive.
For the molecule `CCN1CCN(Cc2nc3c(c(=O)[nH]c(=O)n3C)n2Cc2ccccc2Cl)CC1`, the outcome in assay [1], in assay [2], in [3], in assay [5], in assay [6] and in [7] was inactive. For the same molecule, the outcome in assay [8], in assay [9], in [10], in assay [11], in assay [12] and in assay [13] was inactive. In addition, the outcome in [14], in assay [16] and in assay [17] was inactive. Besides, the values for the potentiation in assay [4] and in assay [15] were 12% (active) and 19% (active), respectively.
On to `COc1ccc(/C=N/n2c(SC)nnc2-c2ccccc2)cc1C`, for which the outcome in assay [1], in assay [2], in assay [3], in assay [5], in assay [6] and in [7] was inactive. For the same molecule, the outcome in assay [8], in assay [9], in assay [10], in assay [11], in [12] and in assay [13] was inactive. The outcome in assay [14], in assay [16] and in [17] was inactive. For the same molecule, the potentiation in assay [4] is 9% (active); in assay [15], 20.6% (active).
For `CCOC(=O)c1ccc(N=C2C(=S)N(c3ccc(C(=O)OCC)cc3)C(=N)N2/N=C/c2ccccc2)cc1`, the result in [1], in [2], in assay [3], in assay [4], in assay [5] and in assay [6] was inactive. For the same molecule, the result in assay [7], in assay [8], in assay [9], in assay [10], in assay [11] and in assay [12] was inactive. Also, the result in assay [13], in [14], in [15], in assay [16] and in assay [17] was inactive.
